Experimental data taken from the supplement of paper PMC4723716.
± gives the uncertainty stated by the source. Whole data set: some 9,900 compounds, median “viability index relative to DMSO control” near 1, cut for the lowest 2% near 0.85. The sample holds the lowest values, similar compounds and a random draw of the others, so the mix is not that of the screen.

System: Plasmodium falciparum NF54 stage V gametocytes
Test: viability index relative to DMSO control (fraction); higher = less gametocyte killing
Details: 2.5 µM, incubation time: 72 h
How it was run: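 Compound at 2.5 µM was incubated for 72 hr at 37°C under low oxygen with P. falciparum NF54 stage V gametocytes (0.75% gametocytemia, 1.25% hematocrit, 10 µl, serum-free screening medium) in 1,536-well plates. Staining used 3 µl of 2.5 µM MitoTracker Red CMXRos plus 0.13% saponin for one to two hours, and red particles of 20–70 µm2 were counted in one imaged field per well. Each viability index is that count relative to the plate mean of solvent-only wells.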

[1] = library set: Broad Institute DOS
[2] = library set: Broad Institute Blood Stage

| SMILES | viability index [1] | viability index [2] |
| --- | --- | --- |
| C[C@H]1CN([C@@H](C)CO)C(=O)c2ccccc2-c2ccccc2CO[C@H]1CN(C)Cc1cccc(C(=O)O)c1 | 0.958 ± 0.034 | – |
| N#C[C@@H]1[C@H](c2ccccc2-c2cccc(F)c2)[C@@H](CO)N1C(=O)c1cccnc1 | 1.09 ± 0.063 | – |
| N#C[C@@H]1[C@H](c2ccccc2-c2cccc(F)c2)[C@H](CO)N1C(=O)CN1CCOCC1 | 1.15 ± 0.068 | – |
| COc1ccc(S(=O)(=O)Nc2ccc3c(c2)C(=O)N([C@@H](C)CO)C[C@@H](C)[C@@H](CN(C)S(=O)(=O)c2ccc(Cl)cc2)OCCCC[C@H](C)O3)cc1 | 0.911 ± 0.031 | – |
| CCCC#Cc1cnc2c(c1)C(=O)N([C@@H](C)CO)C[C@@H](C)[C@H](CN(C)C(=O)Nc1cc(F)ccc1F)O2 | 1.05 ± 0.041 | – |
| C[C@@H]1CN([C@@H](C)CO)C(=O)c2cccc(NC(=O)C3CCOCC3)c2O[C@H]1CN(C)C(=O)Nc1cccc2ccccc12 | 0.966 ± 0.063 | – |
| CC(C)CC#Cc1ccc([C@@H]2[C@@H](CO)N3CCCCN(C(=O)Nc4ccccc4)C[C@H]23)cc1 | 0.844 ± 0.032 | – |
| CCS(=O)(=O)Nc1ccc2c(c1)C(=O)N(C)C[C@H](OC)[C@H](C)CN(CC1CCCCC1)[C@H](C)CO2 | 0.995 ± 0.1 | – |
| O=C(c1cnccn1)N1CC(=O)N2[C@H](C1)[C@@H](c1ccc(-c3cccc(F)c3)cc1)[C@@H]2CO | 1.02 ± 0.012 | – |
| O=C(C1CCC1)N1C[C@@H]2N[C@H](C1)[C@@H]2c1ccc(-c2cncnc2)cc1 | 1.115 ± 0.0039 | – |
| C[C@@H]1CN([C@@H](C)CO)C(=O)c2c(c3ccccc3n2C)-c2ccccc2CO[C@@H]1CN(C)S(=O)(=O)c1ccc([N+](=O)[O-])cc1 | 0.998 ± 0.098 | – |
| O=C(Nc1cccc(F)c1)N1CCCCN2[C@H](CO)[C@H](c3ccc(C#Cc4cccnc4)cc3)[C@H]2C1 | 0.848 ± 0.034 | – |
| CC(C)C#Cc1ccc([C@H]2[C@@H](CO)N3C(=O)CN(C(=O)Cc4ccccc4)C[C@H]23)cc1 | 0.848 ± 0.025 | – |
| O=C(Cc1ccccc1)N1CC(=O)N2[C@H](CO)[C@H](c3ccc(C#CCc4ccccc4)cc3)[C@H]2C1 | – | 0.699 ± 0.1 |
| CNC[C@H]1Oc2ccc(NS(=O)(=O)c3ccc(OC)cc3)cc2C(=O)N([C@H](C)CO)C[C@H]1C | 1.01 ± 0.079 | – |
| CC(C)NC(=O)Nc1cccc2c1O[C@@H](CN(C)C(=O)Nc1ccccc1)[C@@H](C)CN([C@H](C)CO)C2=O | 1.1 ± 0.11 | – |
| C[C@H]1CN([C@@H](C)CO)C(=O)c2cc(C#Cc3cccc(F)c3)cnc2O[C@@H]1CN(C)C(=O)C1CCCCC1 | – | 0.769 ± 0.073 |
| CN1CCN(C(=O)C[C@@H]2CC[C@H]3[C@H](COc4ccc(NC(=O)C5CCOCC5)cc4C(=O)N3C)O2)CC1 | 1.05 ± 0.029 | – |
| COc1ccc2c3c([C@@H](CO)N(CC4CC4)C[C@]33CN(C3)C(=O)c3ccc4OCOc4c3)n(C)c2c1 | 1.02 ± 0.016 | – |
| N#C[C@@H]1[C@@H](c2ccccc2C2=CCCCC2)[C@H](CO)N1S(=O)(=O)c1ccccc1 | 1.05 ± 0.1 | – |
| COc1ccc(-c2ccccc2[C@@H]2[C@@H](CO)N(C(=O)NC(C)C)[C@H]2C#N)cc1 | 1.1 ± 0.063 | – |

| SMILES | viability index [1] | viability index [2] |
| --- | --- | --- |
| COc1ccccc1C#Cc1ccc([C@@H]2[C@H](C#N)N(C(=O)C3CCC3)[C@H]2CO)cc1 | 1.03 ± 0.09 | – |
| COc1ccc(NC(=O)N(C)C[C@H]2Oc3c(NC(=O)CCCCCC(=O)Nc4ccccc4N)cccc3C(=O)N([C@H](C)CO)C[C@H]2C)cc1 | 0.62 ± 0.082 | – |
| Cc1noc(C)c1NC(=O)N[C@H]1C=C[C@H](CC(=O)Nc2ccc(-c3ccccc3)cc2)O[C@H]1CO | 1.0744 ± 0.00039 | – |
| O=C(Cc1cccnc1)N1CC(=O)N2[C@H](CO)[C@@H](c3ccc(C#CC4CCCCC4)cc3)[C@@H]2C1 | 1.07 ± 0.032 | – |
| COc1ccc2c3c([nH]c2c1)[C@@H](CO)N(C[C@]31CCN(CC1)C(=O)Nc1ccc(F)cc1F)C(C)=O | 1.07 ± 0.056 | – |
| CO[C@H](CN(C)S(=O)(=O)c1ccc(C)cc1)[C@H](C)CN(C(=O)Nc1ccccc1F)[C@H](C)CO | 1.06 ± 0.026 | – |
| Cc1ccccc1S(=O)(=O)N1C[C@@H]2N[C@H](C1)[C@@H]2c1ccc(/C=C/c2ccccc2)cc1 | 0.771 ± 0.028 | – |
| CN1C(=O)c2cc(NC(=O)c3cccc(F)c3)ccc2OC[C@@H]2O[C@H](CC(=O)NCc3ccccc3Cl)CC[C@H]21 | 1.13 ± 0.036 | – |
| COc1ccccc1NC(=O)N1C[C@H](O)COC[C@H]2O[C@H](CC(=O)NCCc3ccncc3)CC[C@@H]21 | 1.08 ± 0.062 | – |
| O=C(CC1CC1)N1CC2(C1)[C@@H](c1ccccc1)[C@H](CO)N2C(=O)c1ccccn1 | 1 ± 0.013 | – |
| COc1ccccc1-c1ccc2c(c1)[C@H]1[C@H](CCN1S(=O)(=O)c1ccc(C)cc1)[C@@H](CO)N2 | 0.811 ± 0.098 | – |
| N#C[C@H]1[C@@H](c2ccc(C#Cc3cccc(F)c3)cc2)[C@@H](CO)N1C(=O)C1CCOCC1 | 1.05 ± 0.058 | – |
| COc1cccc(C#Cc2ccc([C@H]3[C@@H](CO)N4C(=O)CN(C(=O)Cc5cccnc5)C[C@H]34)cc2)c1 | 0.804 ± 0.11 | – |
| O=C(Cc1ccccc1)N1CC(=O)N2[C@H](CO)[C@H](c3ccc(C#Cc4ccccc4)cc3)[C@H]2C1 | – | 0.728 ± 0.097 |
| COc1ccc(S(=O)(=O)Nc2ccc3c(c2)C(=O)N([C@H](C)CO)C[C@@H](C)[C@H](CN(C)S(=O)(=O)c2ccc(Cl)cc2)OCCCC[C@@H](C)O3)cc1 | 0.887 ± 0.072 | – |
| COc1ccc2c3c([nH]c2c1)[C@H](CO)N(Cc1ccc(Cl)cc1)C[C@]31CCN(Cc2nccs2)CC1 | 0.884 ± 0.047 | – |
| Cc1ccc(OC(=O)N(C)C[C@@H]2OCc3ccccc3-c3ccccc3C(=O)N([C@H](C)CO)C[C@H]2C)cc1 | 0.834 ± 0.091 | – |
| CN(C)C(=O)c1cccc(-c2ccc3c(c2)[C@@H]2[C@@H](CCN2C(=O)Cc2ccccc2)[C@H](CO)N3)c1 | 0.991 ± 0.022 | – |
| CN(C)C(=O)c1cccc(-c2ccc3c(c2)[C@H]2[C@H](CCN2C(=O)Cc2ccccc2)[C@H](CO)N3)c1 | 1.03 ± 0.03 | – |
| C/C=C/c1ccc([C@H]2[C@@H]3CN(C(=O)Nc4ccccc4F)C[C@H]2N3)cc1 | 1.06 ± 0.034 | – |
| CCC(=O)N1C[C@]2(CCN(CC2)C(=O)Nc2ccccc2F)c2c([nH]c3cc(OC)ccc23)[C@H]1CO | 0.9987 ± 0.0051 | – |

| SMILES | viability index [1] | viability index [2] |
| --- | --- | --- |
| O=C(C[C@@H]1CC[C@@H]2NC[C@@H](O)COC[C@H]2O1)Nc1ccc(-c2ccccc2)cc1 | 1.06 ± 0.024 | – |
| C[C@@H]1CN([C@@H](C)CO)C(=O)c2cccc(NC(=O)c3ccc(-c4nccs4)cc3)c2O[C@@H]1CN(C)C(=O)Nc1ccc(C(F)(F)F)cc1 | 0.556 ± 0.084 | – |
| CO[C@@H](CN(C)C(=O)c1cc(Cl)cc(Cl)c1)[C@@H](C)CN(C(=O)Nc1ccc(F)cc1)[C@@H](C)CO | 1.04 ± 0.018 | – |
| CCCC(=O)Nc1ccc2c(c1)OC[C@H](C)N(CC1CCOCC1)C[C@@H](C)[C@H](OC)CN(C)C2=O | 1.02 ± 0.039 | – |
| Cc1ccccc1-c1ccc2c(c1)O[C@@H](CN(C)C(=O)Nc1ccc(C(F)(F)F)cc1)[C@H](C)CN([C@@H](C)CO)S2(=O)=O | 1.09 ± 0.078 | – |
| COc1cccc(S(=O)(=O)N2CCCCN3[C@H](CO)[C@@H](c4ccc(C#CCC(C)C)cc4)[C@@H]3C2)c1 | 0.941 ± 0.042 | – |
| C[C@H](CO)N1C[C@H](C)[C@@H](CN(C)C(=O)Nc2ccc(C(F)(F)F)cc2)Oc2ccc(NS(=O)(=O)c3ccc(Cl)cc3)cc2CC1=O | 0.917 ± 0.088 | – |
| O=C(Nc1ccccc1F)N1CCCCN2[C@H](CO)[C@H](c3ccc(/C=C/c4ccccc4)cc3)[C@H]2C1 | 0.492 ± 0.14 | – |
| COCC(=O)N1[C@H](CO)[C@@H](c2ccccc2)C12CN(Cc1cc(F)ccc1F)C2 | 1.07 ± 0.023 | – |
| O=C(C[C@@H]1CC[C@@H]2[C@H](COC[C@@H](O)CN2C(=O)c2ccncc2)O1)NCc1cc(F)cc(F)c1 | 1.05 ± 0.12 | – |
| C[C@H]1CN([C@@H](C)CO)C(=O)c2c(c3ccccc3n2C)-c2ccccc2CO[C@@H]1CN(C)C(=O)[C@@H](Cc1ccccc1)N(C)C | 1.07 ± 0.11 | – |
| COc1cccc(C#Cc2ccc([C@H]3[C@H](CO)N4C(=O)CN(C(=O)Cc5cccnc5)C[C@@H]34)cc2)c1 | 0.945 ± 0.048 | – |
| C/C=C/c1ccc([C@H]2[C@H](CO)N(S(C)(=O)=O)[C@H]2CNCC2CCC2)cc1 | 0.688 ± 0.08 | – |
| COCC#Cc1ccc([C@@H]2[C@H](CO)N3C(=O)CN(C(=O)CN4CCOCC4)C[C@@H]23)cc1 | 1.02 ± 0.05 | – |
| O=C(Nc1cc(F)ccc1F)N1CCCCN2[C@H](CO)[C@H](c3ccc(C4=CCCCC4)cc3)[C@@H]2C1 | 0.935 ± 0.14 | – |
| COc1cccc(C#Cc2ccc([C@H]3[C@H]4CN(C(=O)Cc5cccnc5)CC(=O)N4[C@H]3CO)cc2)c1 | 1.057 ± 0.0037 | – |
| COc1ccc2c3c([C@@H](CO)N(C[C@]33CCN(CC3)C(=O)c3ccc4OCOc4c3)C(=O)Nc3ccc(F)cc3)n(C)c2c1 | 0.967 ± 0.057 | – |
| CCCN(C)C[C@H]1Oc2cc(/C=C/c3ccccc3)ccc2S(=O)(=O)N([C@H](C)CO)C[C@@H]1C | 1.02 ± 0.016 | – |
| C/C=C/c1ccc([C@H]2[C@@H](CO)N(C(=O)C3CC3)[C@H]2CNC(=O)NC(C)C)cc1 | 0.989 ± 0.018 | – |
| CN1C(=O)c2cc(NC(=O)Nc3ccc(Cl)cc3)ccc2OC[C@H]2O[C@@H](CC(=O)NCCN3CCCCC3)CC[C@H]21 | 1.01 ± 0.025 | – |
| CNC[C@H]1Oc2c(NS(=O)(=O)c3ccc(Cl)cc3)cccc2C(=O)N([C@@H](C)CO)C[C@H]1C | 1.01 ± 0.034 | – |
